# Experimental data: publication PMC7862700, “An all-to-all approach to the identification of sequence-specific readers for epigenetic DNA modifications on cytosine”
# Experiments:
# Test in all cases: DAPPL (digital affinity profiling via proximity ligation, sequencing); 10 mM Tris-HCl pH 7.5, 50 mM NaCl, 1 mM DTT, 4% glycerol, room temperature, 30 min; GST-TFs on glutathione beads, 16-mer random dsDNA library, 0.1% formaldehyde crosslink after washing; high values mean tight binding
# Settings in all cases: protein: recombinant; tags: N-terminal GST; dsDNA, one strand shown
# [1] = molecular target: T1, FLI1 (Homo sapiens, UniProt Q01543 1-452)
# T1 sequence: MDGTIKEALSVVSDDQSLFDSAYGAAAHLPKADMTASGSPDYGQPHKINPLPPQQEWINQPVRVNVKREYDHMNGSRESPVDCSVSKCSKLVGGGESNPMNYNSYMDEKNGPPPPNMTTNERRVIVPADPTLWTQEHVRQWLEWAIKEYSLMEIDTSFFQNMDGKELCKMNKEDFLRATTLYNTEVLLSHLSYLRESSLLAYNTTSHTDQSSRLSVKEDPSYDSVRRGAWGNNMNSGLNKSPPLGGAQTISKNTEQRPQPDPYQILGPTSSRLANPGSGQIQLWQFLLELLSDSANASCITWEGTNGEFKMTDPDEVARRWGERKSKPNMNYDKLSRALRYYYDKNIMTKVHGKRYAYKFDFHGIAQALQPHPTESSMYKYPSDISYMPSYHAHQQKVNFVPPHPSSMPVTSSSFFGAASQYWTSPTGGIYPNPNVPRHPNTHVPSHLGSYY
# In short: (§1)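 Human transcription factors carrying a GST fusion were produced in yeast, bound to glutathione beads, tagged with DNA barcodes and pooled together with a tag-only sample. Each pool was held with 200 nmole of a random double-stranded 16-mer DNA library in Tris/NaCl/DTT/glycerol buffer for 30 min at room temperature, then washed, crosslinked in 0.1% formaldehyde, proximity-ligated with BsaI/T4 ligase (1 h, 37 °C), PCR-amplified and sequenced on an Illumina NextSeq500. Binding signal is the read frequency of each hexamer for a given factor divided by its frequency in the tag-only sample.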
# [2] = molecular target: T2, ELK1 (Homo sapiens, UniProt P19419 1-428)
# T2 sequence: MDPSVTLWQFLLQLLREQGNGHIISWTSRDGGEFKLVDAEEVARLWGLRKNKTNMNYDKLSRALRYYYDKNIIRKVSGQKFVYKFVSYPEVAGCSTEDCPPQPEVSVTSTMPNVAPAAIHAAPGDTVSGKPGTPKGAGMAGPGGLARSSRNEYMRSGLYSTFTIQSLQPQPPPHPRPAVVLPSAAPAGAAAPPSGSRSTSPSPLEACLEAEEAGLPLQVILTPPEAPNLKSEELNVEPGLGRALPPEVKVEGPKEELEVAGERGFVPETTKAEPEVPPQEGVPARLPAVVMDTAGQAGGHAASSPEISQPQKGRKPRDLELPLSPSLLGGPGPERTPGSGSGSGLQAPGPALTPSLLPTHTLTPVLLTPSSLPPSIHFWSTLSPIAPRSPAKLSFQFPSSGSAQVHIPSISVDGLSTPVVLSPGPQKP
# In short: as §1
# [3] = molecular target: T3, GABPA (Homo sapiens, UniProt Q06546 1-454)
# T3 sequence: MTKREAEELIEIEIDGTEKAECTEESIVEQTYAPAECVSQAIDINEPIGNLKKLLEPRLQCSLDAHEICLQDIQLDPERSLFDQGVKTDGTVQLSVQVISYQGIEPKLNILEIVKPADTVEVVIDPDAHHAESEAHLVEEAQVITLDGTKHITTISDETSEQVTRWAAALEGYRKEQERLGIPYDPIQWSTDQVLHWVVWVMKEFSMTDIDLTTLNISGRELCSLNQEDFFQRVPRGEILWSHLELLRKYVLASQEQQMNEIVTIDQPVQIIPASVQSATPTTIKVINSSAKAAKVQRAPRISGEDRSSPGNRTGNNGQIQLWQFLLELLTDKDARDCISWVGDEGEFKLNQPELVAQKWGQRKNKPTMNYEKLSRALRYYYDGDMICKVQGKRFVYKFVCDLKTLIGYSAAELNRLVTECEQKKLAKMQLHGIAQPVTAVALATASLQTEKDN
# In short: as §1
# [4] = molecular target: T4, ERG (Homo sapiens, UniProt P11308 1-479)
# T4 sequence: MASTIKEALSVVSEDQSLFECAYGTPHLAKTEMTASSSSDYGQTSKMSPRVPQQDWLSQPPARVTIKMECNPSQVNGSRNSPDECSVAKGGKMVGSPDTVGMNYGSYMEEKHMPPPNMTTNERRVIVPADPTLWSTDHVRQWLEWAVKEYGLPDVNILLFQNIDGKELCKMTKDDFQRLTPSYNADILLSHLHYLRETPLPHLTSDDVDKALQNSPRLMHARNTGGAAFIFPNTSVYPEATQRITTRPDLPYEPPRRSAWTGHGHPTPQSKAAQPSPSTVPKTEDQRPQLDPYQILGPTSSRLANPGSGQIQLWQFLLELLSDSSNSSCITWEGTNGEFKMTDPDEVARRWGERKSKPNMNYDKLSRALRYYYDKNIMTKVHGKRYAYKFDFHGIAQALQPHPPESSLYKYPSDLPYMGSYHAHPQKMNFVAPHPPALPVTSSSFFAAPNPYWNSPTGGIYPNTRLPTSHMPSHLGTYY
# In short: as §1
# [5] = molecular target: ELF1 (Homo sapiens, UniProt P32519 1-619)
# Chain of ELF1 (P32519 whole entry): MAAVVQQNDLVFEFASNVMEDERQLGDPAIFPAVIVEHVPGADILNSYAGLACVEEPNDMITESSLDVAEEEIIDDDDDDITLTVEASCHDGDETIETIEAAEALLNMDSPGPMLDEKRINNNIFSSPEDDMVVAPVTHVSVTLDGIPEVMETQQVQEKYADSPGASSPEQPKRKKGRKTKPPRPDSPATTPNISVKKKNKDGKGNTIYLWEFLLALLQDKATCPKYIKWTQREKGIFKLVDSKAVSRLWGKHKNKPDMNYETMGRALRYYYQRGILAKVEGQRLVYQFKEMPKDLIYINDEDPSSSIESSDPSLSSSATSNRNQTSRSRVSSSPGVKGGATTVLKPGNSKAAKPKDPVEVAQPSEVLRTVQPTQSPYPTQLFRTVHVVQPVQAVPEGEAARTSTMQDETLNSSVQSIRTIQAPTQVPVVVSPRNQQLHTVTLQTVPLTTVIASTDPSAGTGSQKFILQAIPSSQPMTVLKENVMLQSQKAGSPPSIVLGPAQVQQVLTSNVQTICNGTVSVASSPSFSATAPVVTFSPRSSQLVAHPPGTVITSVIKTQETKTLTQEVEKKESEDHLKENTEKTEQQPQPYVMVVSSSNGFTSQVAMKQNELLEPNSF
# In short: as §1
# [6] = molecular target: T5, EHF (Homo sapiens, UniProt Q9NZC4 1-300)
# T5 sequence: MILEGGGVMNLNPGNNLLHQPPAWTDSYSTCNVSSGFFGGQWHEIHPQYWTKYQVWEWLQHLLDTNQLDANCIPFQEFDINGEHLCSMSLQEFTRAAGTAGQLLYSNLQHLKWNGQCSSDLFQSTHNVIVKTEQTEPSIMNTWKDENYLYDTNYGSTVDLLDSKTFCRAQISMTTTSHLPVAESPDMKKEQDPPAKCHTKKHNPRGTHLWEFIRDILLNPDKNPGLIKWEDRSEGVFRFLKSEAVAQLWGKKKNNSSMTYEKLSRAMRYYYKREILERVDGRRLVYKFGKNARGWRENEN
# In short: as §1
# [7] = molecular target: SPI1 (Homo sapiens, UniProt P17947 1-270)
# In short: as §1
# [8] = molecular target: SPIB (Homo sapiens, UniProt Q01892 1-262)
# Chain of SPIB (Q01892 whole entry): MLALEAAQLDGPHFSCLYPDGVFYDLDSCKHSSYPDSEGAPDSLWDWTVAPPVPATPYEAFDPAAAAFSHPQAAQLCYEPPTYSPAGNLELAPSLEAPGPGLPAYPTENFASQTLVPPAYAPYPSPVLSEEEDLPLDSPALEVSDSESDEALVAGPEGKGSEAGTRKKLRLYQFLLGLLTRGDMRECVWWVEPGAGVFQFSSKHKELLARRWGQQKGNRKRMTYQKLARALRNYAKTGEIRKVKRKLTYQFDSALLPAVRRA
# In short: as §1
# [9] = molecular target: T6, FEV (Homo sapiens, UniProt Q99581 1-238)
# T6 sequence: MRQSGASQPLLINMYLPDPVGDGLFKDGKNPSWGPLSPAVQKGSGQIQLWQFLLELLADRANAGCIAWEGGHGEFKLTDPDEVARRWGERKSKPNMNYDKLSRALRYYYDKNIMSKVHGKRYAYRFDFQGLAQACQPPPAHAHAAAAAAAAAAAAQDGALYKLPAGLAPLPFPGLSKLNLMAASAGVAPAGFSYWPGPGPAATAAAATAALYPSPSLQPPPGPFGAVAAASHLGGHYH
# In short: as §1
# [10] = molecular target: ETV5 (Homo sapiens, UniProt P41161 1-510)
# Chain of ETV5 (P41161 whole entry): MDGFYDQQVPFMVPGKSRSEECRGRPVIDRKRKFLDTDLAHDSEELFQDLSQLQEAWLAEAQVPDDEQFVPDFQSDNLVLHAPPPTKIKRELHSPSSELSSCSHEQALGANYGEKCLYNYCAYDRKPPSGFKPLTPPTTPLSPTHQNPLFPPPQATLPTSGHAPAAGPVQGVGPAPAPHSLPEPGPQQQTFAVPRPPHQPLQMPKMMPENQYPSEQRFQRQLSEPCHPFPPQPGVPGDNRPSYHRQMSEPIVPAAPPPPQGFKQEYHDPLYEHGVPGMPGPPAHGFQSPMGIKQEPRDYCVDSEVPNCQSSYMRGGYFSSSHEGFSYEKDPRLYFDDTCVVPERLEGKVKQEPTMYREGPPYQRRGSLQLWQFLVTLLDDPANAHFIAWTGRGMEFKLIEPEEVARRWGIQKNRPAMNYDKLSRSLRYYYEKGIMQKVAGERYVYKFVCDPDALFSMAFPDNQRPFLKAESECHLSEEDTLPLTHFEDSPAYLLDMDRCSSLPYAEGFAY
# In short: as §1
# [11] = molecular target: T7, SPIC (Homo sapiens, UniProt Q8N5J4 1-248)
# T7 sequence: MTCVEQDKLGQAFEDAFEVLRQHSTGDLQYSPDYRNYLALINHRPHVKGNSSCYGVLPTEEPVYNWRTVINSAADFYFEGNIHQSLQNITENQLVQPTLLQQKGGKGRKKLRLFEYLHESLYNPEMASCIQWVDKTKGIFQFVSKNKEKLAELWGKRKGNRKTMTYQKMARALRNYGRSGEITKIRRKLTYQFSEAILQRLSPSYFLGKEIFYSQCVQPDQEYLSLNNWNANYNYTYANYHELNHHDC
# In short: as §1
# [12] = molecular target: ELF4 (Homo sapiens, UniProt Q99607 1-663)
# Chain of ELF4 (Q99607 whole entry): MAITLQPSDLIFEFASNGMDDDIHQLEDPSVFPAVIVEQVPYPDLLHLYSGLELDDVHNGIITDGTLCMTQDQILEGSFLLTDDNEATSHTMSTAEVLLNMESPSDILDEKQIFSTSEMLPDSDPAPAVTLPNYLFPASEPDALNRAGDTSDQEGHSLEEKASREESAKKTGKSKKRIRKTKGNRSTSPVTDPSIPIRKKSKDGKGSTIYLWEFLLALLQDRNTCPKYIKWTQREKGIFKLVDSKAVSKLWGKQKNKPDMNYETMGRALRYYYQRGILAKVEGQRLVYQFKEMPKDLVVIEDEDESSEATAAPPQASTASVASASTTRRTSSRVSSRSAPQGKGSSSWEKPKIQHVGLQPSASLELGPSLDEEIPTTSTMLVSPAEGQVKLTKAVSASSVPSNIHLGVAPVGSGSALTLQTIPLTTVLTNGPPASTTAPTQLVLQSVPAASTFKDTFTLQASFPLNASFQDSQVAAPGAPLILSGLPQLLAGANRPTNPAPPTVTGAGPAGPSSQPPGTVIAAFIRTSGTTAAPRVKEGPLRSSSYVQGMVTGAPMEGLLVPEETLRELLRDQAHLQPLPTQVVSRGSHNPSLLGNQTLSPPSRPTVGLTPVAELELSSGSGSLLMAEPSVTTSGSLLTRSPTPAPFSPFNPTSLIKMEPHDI
# In short: as §1
# [13] = molecular target: ETV1 (Homo sapiens, UniProt P50549 1-477)
# Chain of ETV1 (P50549 whole entry): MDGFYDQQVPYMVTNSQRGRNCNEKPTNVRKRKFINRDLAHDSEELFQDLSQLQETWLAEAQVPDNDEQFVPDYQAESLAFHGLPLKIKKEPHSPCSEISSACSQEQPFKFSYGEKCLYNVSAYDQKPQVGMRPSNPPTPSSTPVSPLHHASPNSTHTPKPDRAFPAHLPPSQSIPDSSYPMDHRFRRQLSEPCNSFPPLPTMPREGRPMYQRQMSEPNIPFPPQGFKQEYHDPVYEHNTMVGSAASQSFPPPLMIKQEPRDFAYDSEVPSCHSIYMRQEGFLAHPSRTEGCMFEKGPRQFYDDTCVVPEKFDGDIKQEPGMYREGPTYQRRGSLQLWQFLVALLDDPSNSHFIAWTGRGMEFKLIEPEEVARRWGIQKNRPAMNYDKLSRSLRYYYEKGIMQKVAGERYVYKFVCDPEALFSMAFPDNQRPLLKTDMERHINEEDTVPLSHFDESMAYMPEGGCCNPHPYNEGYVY
# In short: as §1
# [14] = molecular target: T8, ERF (Homo sapiens, UniProt P50548 1-548)
# T8 sequence: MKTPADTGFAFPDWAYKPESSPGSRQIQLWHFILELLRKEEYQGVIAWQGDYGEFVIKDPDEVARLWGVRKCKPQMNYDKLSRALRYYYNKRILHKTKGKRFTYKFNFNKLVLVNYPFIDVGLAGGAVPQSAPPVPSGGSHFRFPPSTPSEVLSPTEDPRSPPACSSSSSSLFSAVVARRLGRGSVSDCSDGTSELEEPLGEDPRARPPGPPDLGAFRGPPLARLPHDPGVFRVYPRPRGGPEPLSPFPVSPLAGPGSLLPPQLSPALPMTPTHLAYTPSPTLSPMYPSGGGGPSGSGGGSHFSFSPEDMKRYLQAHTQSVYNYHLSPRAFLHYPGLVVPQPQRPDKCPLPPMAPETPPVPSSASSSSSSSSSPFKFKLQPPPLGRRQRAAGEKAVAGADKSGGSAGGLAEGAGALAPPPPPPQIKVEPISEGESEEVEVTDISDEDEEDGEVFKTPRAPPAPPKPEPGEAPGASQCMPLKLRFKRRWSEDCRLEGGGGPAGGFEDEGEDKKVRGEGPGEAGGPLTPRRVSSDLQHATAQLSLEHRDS
# In short: as §1
# [15] = molecular target: T9, ETV3L (Homo sapiens, UniProt Q6ZN32 1-361)
# T9 sequence: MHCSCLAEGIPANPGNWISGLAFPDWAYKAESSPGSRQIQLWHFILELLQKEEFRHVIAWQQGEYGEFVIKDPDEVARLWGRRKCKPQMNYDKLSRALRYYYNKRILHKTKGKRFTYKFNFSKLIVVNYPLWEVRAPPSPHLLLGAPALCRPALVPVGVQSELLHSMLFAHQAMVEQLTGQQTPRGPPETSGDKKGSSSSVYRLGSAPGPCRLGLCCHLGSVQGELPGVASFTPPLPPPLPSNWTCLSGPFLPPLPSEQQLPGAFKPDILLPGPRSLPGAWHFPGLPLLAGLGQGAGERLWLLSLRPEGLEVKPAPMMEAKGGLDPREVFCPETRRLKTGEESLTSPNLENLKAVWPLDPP
# In short: as §1
# [16] = molecular target: T10, ETS2 (Homo sapiens, UniProt P15036 1-469)
# T10 sequence: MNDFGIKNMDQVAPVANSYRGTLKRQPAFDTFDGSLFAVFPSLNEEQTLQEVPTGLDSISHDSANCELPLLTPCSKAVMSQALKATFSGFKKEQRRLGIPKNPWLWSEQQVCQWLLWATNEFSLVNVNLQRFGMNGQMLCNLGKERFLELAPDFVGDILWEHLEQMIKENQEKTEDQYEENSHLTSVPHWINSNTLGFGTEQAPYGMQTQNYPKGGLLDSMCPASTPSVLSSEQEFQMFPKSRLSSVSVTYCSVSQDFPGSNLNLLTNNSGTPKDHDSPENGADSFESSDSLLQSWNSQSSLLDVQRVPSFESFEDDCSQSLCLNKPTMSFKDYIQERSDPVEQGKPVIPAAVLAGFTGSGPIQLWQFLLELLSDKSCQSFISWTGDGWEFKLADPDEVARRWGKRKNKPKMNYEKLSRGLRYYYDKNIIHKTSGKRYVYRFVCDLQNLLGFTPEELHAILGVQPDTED
# In short: as §1
# [17] = molecular target: ETV6 (Homo sapiens, UniProt P41212 1-452)
# Chain of ETV6 (P41212 whole entry): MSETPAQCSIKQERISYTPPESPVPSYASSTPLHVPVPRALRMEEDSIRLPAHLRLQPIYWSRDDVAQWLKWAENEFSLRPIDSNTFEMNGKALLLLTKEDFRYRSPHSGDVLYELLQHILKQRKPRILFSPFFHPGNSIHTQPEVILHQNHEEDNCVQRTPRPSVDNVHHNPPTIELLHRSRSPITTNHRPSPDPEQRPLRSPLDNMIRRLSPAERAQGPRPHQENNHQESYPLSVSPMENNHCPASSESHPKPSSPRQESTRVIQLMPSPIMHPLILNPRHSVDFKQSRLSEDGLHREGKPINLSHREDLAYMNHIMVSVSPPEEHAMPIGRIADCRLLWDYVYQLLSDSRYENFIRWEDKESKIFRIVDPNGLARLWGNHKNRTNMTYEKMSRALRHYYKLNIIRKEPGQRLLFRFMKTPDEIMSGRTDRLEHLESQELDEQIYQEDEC
# In short: as §1
# [18] = molecular target: T11, SPDEF (Homo sapiens, UniProt O95238 1-335)
# T11 sequence: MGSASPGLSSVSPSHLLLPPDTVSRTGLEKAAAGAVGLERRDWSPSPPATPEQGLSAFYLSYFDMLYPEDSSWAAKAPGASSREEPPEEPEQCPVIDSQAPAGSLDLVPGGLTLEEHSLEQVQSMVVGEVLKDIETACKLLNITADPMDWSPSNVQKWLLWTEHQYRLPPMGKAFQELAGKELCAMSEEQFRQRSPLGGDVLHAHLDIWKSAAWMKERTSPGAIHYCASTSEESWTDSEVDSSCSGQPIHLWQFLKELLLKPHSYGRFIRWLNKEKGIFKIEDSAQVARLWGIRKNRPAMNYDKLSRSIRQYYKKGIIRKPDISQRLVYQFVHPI
# In short: as §1
# [19] = molecular target: T12, ETV3 (Homo sapiens, UniProt P41162-2 1-143)
# T12 sequence: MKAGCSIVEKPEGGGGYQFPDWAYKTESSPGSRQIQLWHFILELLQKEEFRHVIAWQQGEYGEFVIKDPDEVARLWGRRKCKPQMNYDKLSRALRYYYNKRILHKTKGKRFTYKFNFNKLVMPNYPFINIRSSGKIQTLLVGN
# In short: as §1
Sequence,binding signal [1],binding signal [2],binding signal [3],binding signal [4],binding signal [5],binding signal [6],binding signal [7],binding signal [8],binding signal [9],binding signal [10],binding signal [11],binding signal [12],binding signal [13],binding signal [14],binding signal [15],binding signal [16],binding signal [17],binding signal [18],binding signal [19]
AGTATG,"1.05 fold enrichment (6-mer frequency, TF over GST control)","1.01 fold enrichment (6-mer frequency, TF over GST control)","1.03 fold enrichment (6-mer frequency, TF over GST control)","1 fold enrichment (6-mer frequency, TF over GST control)","1.04 fold enrichment (6-mer frequency, TF over GST control)","1.11 fold enrichment (6-mer frequency, TF over GST control)","1.08 fold enrichment (6-mer frequency, TF over GST control)","1.11 fold enrichment (6-mer frequency, TF over GST control)","1.02 fold enrichment (6-mer frequency, TF over GST control)","1.02 fold enrichment (6-mer frequency, TF over GST control)","1.04 fold enrichment (6-mer frequency, TF over GST control)","1.04 fold enrichment (6-mer frequency, TF over GST control)","1.02 fold enrichment (6-mer frequency, TF over GST control)","1.02 fold enrichment (6-mer frequency, TF over GST control)","1.13 fold enrichment (6-mer frequency, TF over GST control)","1.09 fold enrichment (6-mer frequency, TF over GST control)","1 fold enrichment (6-mer frequency, TF over GST control)",,
GTTGTA,"1.01 fold enrichment (6-mer frequency, TF over GST control)","1.07 fold enrichment (6-mer frequency, TF over GST control)",,,"1.01 fold enrichment (6-mer frequency, TF over GST control)",,,,,"1.08 fold enrichment (6-mer frequency, TF over GST control)","1.01 fold enrichment (6-mer frequency, TF over GST control)",,"1.01 fold enrichment (6-mer frequency, TF over GST control)",,"1.07 fold enrichment (6-mer frequency, TF over GST control)","1.03 fold enrichment (6-mer frequency, TF over GST control)",,"1.04 fold enrichment (6-mer frequency, TF over GST control)","1.01 fold enrichment (6-mer frequency, TF over GST control)"
